Values joined by “and” are separate entries in the source; they are usually repeats but may differ in a detail not shown here. Identical values can stand only once. About 1,500 (0.58%) of roughly 260,000 compounds were called active. Not shown: some 5% with an inconclusive outcome.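 Rule for the calls: active = inhibition above a set limit at one or more doses, reproduced on every date tested; inconclusive = results disagree between test dates, or hit never tested in dose response; inactive = the rest.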 A selection follows. Results with a measured potency or affinity are listed apart.
molecular target: Virion infectivity factor (Human immunodeficiency virus type 1 group M subtype B (isolate BH10)) + Virion infectivity factor (Human immunodeficiency virus type 1 group M subtype B (isolate BRU/LAI)) + Virion infectivity factor (Human immunodeficiency virus type 1 group M subtype B (isolate PCV12)) + Virion infectivity factor (Human immunodeficiency virus type 1 group M subtype B (isolate HXB2)) + DNA dC->dU-editing enzyme APOBEC-3G (Homo sapiens) (UniProt P69720+P69721+P69722+P69723+Q9HC16); assay: inhibitors of Vif binding to APOBEC3G peptide, primary screen, biochemical, TR-FRET, GST-Vif 1-94, biotin-A3G peptide, dose response retest (AID 1117319); conditions: stronger effect = higher value;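 note: Vif residues 1-94 fused to GST binding biotinylated APOBEC3G peptide 110-148; 0% = full assay without inhibitor and 100% = GST in place of GST-Vif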

inhibition, inactive:
COc1cccc(CNc2ccc(F)c([N+](=O)[O-])c2)c1O -12%
COCCCn1c(=NC(=O)c2ccncc2)c(C#N)cc2c(=O)n3cccc(C)c3nc21 3.9% and 7.65%
CCCCn1c(=NC(=O)c2ccc3c(c2)OCO3)c(C#N)cc2c(=O)n3cccc(C)c3nc21 6.53%
O=C(c1cccc(S(=O)(=O)N2CCc3ccccc32)c1)N1CCN(c2ccccn2)CC1 -7.91%
Cc1cnc(C(=O)OCC(=O)Nc2cc(-c3cc(C)c(C)cc3C)nn2-c2ccccc2)cn1 3.14%
COc1ccccc1-n1c(-c2ccco2)n[nH]c1=S -2.63%
S=c1[nH]nc(-c2cc(-c3ccco3)[nH]n2)n1-c1cccc2ccccc12 16.8%
S=c1[nH]nc(-c2cc(-c3ccco3)[nH]n2)n1-c1ccccc1 4.55%
COc1ccccc1-n1c(-c2cc(-c3ccc(F)cc3)n[nH]2)n[nH]c1=S 0.73%
Cc1cc2c(cc1C)NC1=C(N2)OC(c2cccc(O)c2)C1=O (configuration not stated) 5.24%
NS(=O)(=O)c1ccc(CCNC(=O)CSc2ccsc2[N+](=O)[O-])cc1 4.39%
CC(=O)N1CCN(C(=O)CCNC(=O)c2ccc(Br)cc2)CC1 0.92%
CCN1CCN(c2nc3ccccn3c(=O)c2/C=C(\C#N)S(=O)(=O)c2ccccc2)CC1 -0.55%
COC(=O)c1ccc(C(=O)NN)cc1 -8.26%
Cc1cccc(NC(=O)Cc2ccc(F)cc2)c1 -2.86%
Cc1ccc(NC(=O)CCc2nc(-c3cccs3)no2)c(Br)c1 0.83%
Fc1ccccc1/C=C/c1ccc2ccccc2n1 1.57%
C(=C\c1ccc2ccccc2n1)/c1ccccc1 10.9%
CN(C)c1c2ccccc2nc2c(F)c(F)c(F)c(F)c12 -2.85%
Cc1c(N(C)C)nc2ccccc2c1N -3.71%
CNC(=O)COc1coc(CN2CCN(c3cccc(Cl)c3)CC2)cc1=O 6.04%
CCOC(=O)N/N=C(/c1ccccc1)C1CCCCC1 -4.75%
CCOc1ccccc1OCC(=O)NC1CCCCC1 -0.58%
CCN(C(=O)COC(=O)/C=C/c1cnc2ccccc2n1)c1ccccc1 -2.53%
CCOCC(=O)OCC(=O)Nc1cc(OC)c([N+](=O)[O-])cc1C 7.7%
COc1cccc(-c2nnc(SCC(=O)Nc3cc(C)ccc3OC)n2N)c1 3.89%
CCn1cc[n+](C)c1P(c1ccccc1)c1ccccc1 3.82%
COCCCn1c(=O)c2sccc2n2c(CCCC(=O)NCc3ccccc3OC)nnc12 -3.09%
Cc1ccc([N+](=O)[O-])cc1S(=O)(=O)Nc1cccc(S(=O)(=O)NC2=NCCC2)c1 3.32%
O=[N+]([O-])c1ccc(Cl)c(S(=O)(=O)NC2=NCCC2)c1 -7.04%
CC1(C)CC(=O)C=C(c2n[nH]nc2-c2ccc(F)c(F)c2)C1 -13.9%
CCOC(=O)c1cc(-c2ccc(OC)cc2OC)nn1-c1ccc(C(=O)O)cc1 4.72%
CN1CCc2c(sc(NC(=O)c3ccc(S(=O)(=O)N4CCOCC4)cc3)c2C(N)=O)C1 18.7%
CC(C)N1CCc2c(sc(NC(=O)c3ccc(S(=O)(=O)N4CCOCC4)cc3)c2C(N)=O)C1 -2.18%
Cc1c(C(=O)N(C)Cc2nc3ccccc3c(=O)[nH]2)oc2ccccc12 -2.36%
O=C1C=C(Nc2ccc(Cl)cc2Cl)CC(c2ccco2)C1 (configuration not stated) 2.86%
Cc1ccc(C2CC(=O)C=C(NCC(C)C)C2)cc1 (configuration not stated) 3.68%
O=C1C=C(NCc2ccc(Cl)cc2)CC(c2ccco2)C1 (configuration not stated) 32.3%
Cc1ccc(NC2=CC(=O)CC(c3ccco3)C2)c(N)c1 (configuration not stated) 23.3%
Cc1ccnc(NC(=O)c2ccc3c(c2)OCO3)c1 4.65%
Cc1cc(C)c2c(c1)/C(=N\N=c1\sc3ccccc3n1C)C(=O)N2 0.52%
Cc1cccc2c1NC(=O)C2=O 32.4%
COc1ccc(OC)c(NC(=O)CCN2CCCCC2)c1 -3.02%
COc1ccc(OC)c(NC(=O)CCN2CCN(C)CC2)c1 2.28%
N#Cc1cccc(NC(=O)CSc2nnc(-c3n[nH]c4ccccc34)o2)c1 -4.45%
Cc1cc(C(=O)COC(=O)c2ccccc2O)c(C)n1CC1CCCO1 (configuration not stated) -14.1%
Cc1cc(C(=O)COC(=O)c2ccccc2Br)c(C)n1CC1CCCO1 (configuration not stated) 30.3%
CCn1c(C)cc(C(=O)CN2C(=O)c3ccccc3S2(=O)=O)c1C 6.44%
CCCn1c(C)cc(C(=O)CN2C(=O)c3ccccc3S2(=O)=O)c1C 0.72%
Cc1ccc(-n2nnnc2SCC(=O)c2cc(C)n(CC3CCCO3)c2C)cc1 (configuration not stated) -3.58%
Cc1cccc(-n2nnnc2SCC(=O)c2cc(C)n(CC3CCCO3)c2C)c1 (configuration not stated) 22.8%
COc1ccc(OCC(=O)Nc2ccc(OC)c(S(=O)(=O)N3CCCCC3)c2)cc1 -0.4%
N#CC1=C(S)N=C(N)C(c2nc(-c3ccccc3)cs2)C12CCCCC2 (configuration not stated) 13.7%
CCOC(=O)c1ccc(NC(=O)CSc2nnc(Cn3c(=O)sc4ccccc43)n2C)cc1 -11.7%
O=C(CN(C(=O)CNS(=O)(=O)c1ccc(F)cc1)C1CCCC1)NCc1ccco1 -8.82%
COC(=O)Cn1cnc2c(nnn2-c2ccc(OC)cc2)c1=O -8.1%
O=C(/C=N/O)NCc1cccnc1 -3.6%
O=C(N=C1SC2CS(=O)(=O)CC2N1c1ccc(Br)cc1)C1CCCO1 (configuration not stated) 2.67%
NC(=O)CN1C(=O)/C(=c2\sc3nc(=O)c(Cc4ccccc4)nn3c2=O)c2ccccc21 -13.2%
COC(=O)c1cc(Br)c(=O)n(CC(C)C)c1 4.6%
CC(C)c1cc(C(=O)OCC(=O)NC2CC2)c(O)c(C(C)C)c1 1.52%
CC1CCCCN1c1ccc(N)cc1C(N)=O (configuration not stated) 0.06%
COC(=O)c1ccc(N2CCCCC2)c(N)c1 24.1%
Nc1cc(C(=O)O)ccc1N1CCCCCC1 8.01%
NC(=O)c1cc(N)ccc1N1CCCCC1 -6.02%
Cc1cccc(NC(=O)C2SC(=Nc3c(C)cccc3C)C(C(=O)N3CCOCC3)=C2N)c1 (configuration not stated) 13.6%
N#Cc1ccccc1CN1C(=O)NC(Cc2c[nH]c3ccccc23)C1=O (configuration not stated) -3.01%
COc1ccc(/C=N/NC(=O)c2ccc3c(c2)OCO3)cc1 -0.02%
COc1ccc(C(=O)N/N=C/c2ccc(SC)cc2)cc1 -0.44%
CSCCC(NC(=O)c1ccccc1)C(=O)N/N=C(\C)c1ccccc1 (configuration not stated) -5.06%
Nc1cccc(Nc2ccccc2)c1 1.33%
Nc1cc(C(=O)O)ccc1Nc1ccccc1 13%
Cc1ccc(NS(=O)(=O)c2cc(N)ccc2Cl)c(C)c1 28.9%
Cc1ccc(Nc2ccc(C(=O)O)cc2N)cc1 15%
Cc1ccc(-n2cc(-c3ccccc3)c3c(NN4CCOCC4)ncnc32)cc1 21%
COc1cc2nc(N(CCN(C)C)C(=O)c3ccc4ccccc4c3)sc2cc1OC -3.84%
O=C1COc2ccc(C(=O)COC(=O)Cc3ccc(F)cc3)cc2N1 -9.09%
Nc1c(C(=O)OCC(=O)Nc2ccc(Cl)cc2[N+](=O)[O-])[nH]c(=O)[nH]c1=O -3.88%
CCc1cc2cccc(C)c2nc1SCC(=O)N1CCN(C(=O)c2ccco2)CC1 5.89% and -1.51%
CCc1cc2cc(C)ccc2nc1SCC(=O)N1CCN(C(=O)c2ccco2)CC1 3.37%
Cc1cccc(N2CCN(C(=O)c3ccccc3NC(=O)C3=CSCCO3)CC2C)c1 (configuration not stated) 0.87%
Cc1cc(=O)[nH]c2c3ccccc3nn12 -4.45%
CCOc1ccc(C2C(C(=O)OC)=C(C)N=C3SCCC(=O)N32)cc1OCC (configuration not stated) -1.89%
CC(C)C(NCc1c(Cl)cccc1Cl)C(=O)O (configuration not stated) -1.01%
COn1c(-c2ccccc2)nc2c1CCc1c-2no[n+]1[O-] 3.61%
c1ccc(COn2c(-c3ccccc3)nc3c2CCc2nonc2-3)cc1 -7.03%
Cc1c(C(=O)O)oc2c1C(=O)CC(C)(C)C2 -2.53%
CC1CC(C)CN(CC(C)(C)NS(=O)(=O)c2ccccc2)C1 (configuration not stated) 17.8%
O=C1C2C3C=CC(CC3)C2C(=O)N1c1ccc(Cl)cc1 (configuration not stated) 1.42%
CCN(CC)C(=O)[C@H]1C[C@H](CC(=O)NC(C)(C)C)C(=O)N2CCc3c([nH]c4cc(CCC(=O)N(C)C)ccc34)[C@]12C -0.23%
Cc1c(NS(=O)(=O)c2ccc(Cl)c(C(=O)OC(C)C(=O)NCc3ccco3)c2)c(=O)n(-c2ccccc2)n1C (configuration not stated) 5.59%
O=C(COC(=O)Cc1ccc(F)cc1)NCc1ccco1 -14.6%
COC(=O)CNC(=O)C(C)(C)Oc1ccc(Cl)cc1 -6.52%
COc1cccc(OC)c1C(=O)OCC(=O)NCc1ccco1 5.04%
COc1ccccc1OCC(=O)NCc1ccco1 8.05%
CC(C)(Oc1ccc(Cl)cc1)C(=O)NCC(c1ccco1)N1CCCCC1 (configuration not stated) 1.39%
O=C(COC(=O)Cc1ccc(Cl)c(Cl)c1)NCc1ccco1 7.25%

— PubChem BioAssay AID1117319 (Southern Research Institute, 2015)
